# Source: PubChem BioAssay AID1851 (National Center for Advancing Translational Sciences (NCATS), 2009)
# About 2,600 (16%) of roughly 16,000 compounds were called active. Inconclusive results (about 20%) are left out. Calls come from the whole dose curve; as a rule, active = well fitted curve in the direction sought with a large enough effect; inconclusive = small, poorly fitted or top-dose-only effect, or effect the other way; inactive = no such curve, though single readings can be large or run the other way. Not all results are given here.
# Biological target: Cytochrome P450 2D6 (Homo sapiens) (UniProt P10635)
# Sequence (P10635 whole entry, looked up): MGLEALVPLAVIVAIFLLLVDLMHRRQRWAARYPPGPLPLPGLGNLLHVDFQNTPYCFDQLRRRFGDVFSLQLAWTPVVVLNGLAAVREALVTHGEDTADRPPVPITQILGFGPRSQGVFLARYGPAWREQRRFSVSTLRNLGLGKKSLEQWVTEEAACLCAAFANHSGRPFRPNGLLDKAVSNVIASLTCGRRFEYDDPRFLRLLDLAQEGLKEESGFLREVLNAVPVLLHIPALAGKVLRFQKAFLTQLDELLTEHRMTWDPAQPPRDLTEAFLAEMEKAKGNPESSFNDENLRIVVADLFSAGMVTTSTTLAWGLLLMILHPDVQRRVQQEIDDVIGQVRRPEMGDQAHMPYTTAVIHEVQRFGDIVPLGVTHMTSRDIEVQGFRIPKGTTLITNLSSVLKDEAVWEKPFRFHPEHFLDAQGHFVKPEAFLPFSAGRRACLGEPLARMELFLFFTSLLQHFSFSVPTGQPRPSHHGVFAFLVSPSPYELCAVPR
# Assay: Cytochrome panel assay with activity outcomes
# Settings: recombinant CYP, pro-luciferin dealkylation, luminescence, p450-cyp2d6; series mostly up to 57.1 µM
# % is set by controls: 0 for no effect and ±100 for the full control effect.
Structure (SMILES),AC50,"activity, negative = inhibition"
S=C(S)O[C@@H]1C[C@@H]2C[C@H]1[C@@H]1CCC[C@H]21,inactive,–
Cn1cccc1C(=O)N1CCC[C@@]2(CCN(c3ccccn3)C2)C1,inactive,–
COc1ccc(C2C(C(=O)N3CCOCC3)c3ccccc3C(=O)N2c2ccc(OC)cc2)cc1 (stereo unspecified),inactive,–
CNCCc1ccccn1,–,7.33% [at 25.6 µM] (inactive)
CCOC(=O)c1c(C)nc2c(c1-c1ccc(OC)cc1)C(=O)CC(C)(C)C2,inactive,–
COc1ccc(N2C(N)=NC(N)=NC2(C)C)cc1,14.1 µM (active),–
CCCCCOc1ccc(C(=O)NCC2(c3ccccc3)CCOCC2)cc1,17.8 µM (active),–
N#Cc1c(NC(=O)C2CC(c3ccccc3Cl)=NO2)sc2c1CCC2 (stereo unspecified),inactive,–
CCOc1ccc(-c2c[n+](=O)c3c(n2[O-])CCCC3)c(OCC)c1,inactive,–
O=C(c1cccc(F)c1)N1CCC[C@@]2(CCN(c3ccccc3)C2)C1,inactive,–
COn1c(-c2ccccc2)nc2c1CCc1nonc1-2,inactive,–
O=C(c1coc(=O)c2ccccc12)N1CCN(Cc2ccccc2)CC1,inactive,–
COC(=O)c1ccc(C#CC(NP(=O)(c2ccccc2)c2ccccc2)c2ccccc2)cc1 (stereo unspecified),inactive,–
CCOC(=O)c1ccc(NC(=O)C2CCCO2)cc1 (stereo unspecified),inactive,–
CCN1CCC[C@H]1CNC(=O)c1cc(S(N)(=O)=O)ccc1OC,inactive,–
N[C@H](C(=O)O)[C@H](OCc1ccccc1)C(=O)O,7.94 µM (active),–

Structure (SMILES),AC50,"activity, negative = inhibition"
CN1CCN(c2ncc3nc(-c4cn(C)c5ccccc45)c(=O)n(C)c3n2)CC1,inactive,–
CC(C)CC(c1nnnn1C(C)C)N1CCN(c2ccccc2)CC1 (stereo unspecified),inactive,–
O=C1CC(=O)C(n2cncn2)C(c2cccc(Cl)c2)C1 (stereo unspecified),inactive,–
Clc1ccc(CCNc2nc3ccccc3s2)cc1,3.55 µM (active),–
Cc1ccc(C(=O)Oc2cc(C)n(C)c(=O)c2)cc1,inactive,–
C/C(=N/NC(=O)c1cccs1)c1ccc(NC(=O)COc2ccc(Cl)cc2Cl)cc1,inactive,–
NC(=O)OC[C@H](O)COc1ccc(Cl)cc1,–,0.0944% [at 25.6 µM] (inactive)
COC(=O)C1=C(C)NC(=O)NC1c1ccsc1 (stereo unspecified),inactive,–
CCOC(=O)C1=NNC2(c3ccc(Cl)cc3)C(=O)N(c3cc(C)cc(C)c3)C(=O)C12 (stereo unspecified),inactive,–
CC(Sc1ccc2c(c1)OCCO2)C(=O)Nc1ncc(Cl)cc1Cl (stereo unspecified),12.6 µM (active),–
Cc1ccc(C)c(NC(=O)Cn2nnc(C(=O)Nc3c(C)cccc3C)c2N)c1,inactive,–
Cc1ccc(C(=O)NCc2ccc(N3CCN(C(=O)OC(C)(C)C)CC3)cc2)cc1,inactive,–
c1csc(CNCCCN2CCOCC2)c1,inactive,–
Nc1ccc(S(=O)(=O)Nc2ccccn2)cc1,inactive,–
COc1cc(OC)c2c(c1Cl)O[C@@]1(C2=O)[C@H](C)CC(=O)C[C@@H]1OC,inactive,–
